Measurements published in PubChem BioAssay AID1159580 (chemical genetic matrix, 2015).
Values joined by “and” are separate entries in the source; they are usually repeats but may differ in a detail not shown here. Identical values can stand only once. The whole screen tested about 5,500 compounds, of which about 2,000 (36%) were called active. Another 18% or so got no clear call; they are omitted. Cut-off read from the data, not from the text of the source: active = normalized growth mostly below about 0.91 (no sharp cut-off); inconclusive = no clear call, values can overlap the other calls; inactive = mostly above about 0.92. Some of the results follow.

Test: chemical genetic growth profiling, strain panel (AID 1159580);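 note: tested at 20 µM; growth read once vehicle control cultures reached saturation at 30 °C; 1 = growth at the plate median or of vehicle wells; lower values mean less growth of the strain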
Details: S. cerevisiae deletion strains, growth OD

Measured: normalized growth

C[C@H]1O[C@@H](O[C@H]2[C@@H](O)C[C@H](O[C@H]3[C@@H](O)C[C@H](O[C@H]4CC[C@]5(C)C6CC[C@]7(C)[C@@H](C8=CC(=O)OC8)CC[C@]7(O)C6CC[C@@H]5C4)O[C@@H]3C)O[C@@H]2C)C[C@H](O)[C@@H]1O (some centres not stated)
inactive: locus YAL021C, strain ccr4, stronger effect = lower value 0.984 | locus YAL026C, strain drs2, stronger effect = lower value 0.965 | locus YAL030W, strain snc1, stronger effect = lower value 0.964 | locus YBL061C, strain skt5, stronger effect = lower value 0.975 | locus YBR009C, strain hhf1, stronger effect = lower value 0.968 | locus YBR021W, strain FUR4, stronger effect = lower value 0.968 | locus YBR023C, strain chs3, stronger effect = lower value 0.957 | locus YBR171W, strain sec66, stronger effect = lower value 0.98 | locus YBR229C, strain ROT2, stronger effect = lower value 0.982 | locus YBR231C, strain swc5, stronger effect = lower value 0.979 | locus YBR279W, strain paf1, stronger effect = lower value 0.967 | locus YCL011C, strain gbp2, stronger effect = lower value 0.951 | locus YCL016C, strain dcc1, stronger effect = lower value 0.921 | locus YCL029C, strain bik1, stronger effect = lower value 0.976 | locus YCL061C, strain MRC1, stronger effect = lower value 1.01 | locus YCL069W, strain vba3, stronger effect = lower value 0.969 | locus YCR088W, strain abp1, stronger effect = lower value 0.99 | locus YDL005C, strain med2, stronger effect = lower value 1.01 | locus YDL035C, strain GPR1, stronger effect = lower value 1.03 | locus YDL040C, strain nat1, stronger effect = lower value 0.975 | locus YDL074C, strain BRE1, stronger effect = lower value 0.982 | locus YDL101C, strain DUN1, stronger effect = lower value 0.987 | locus YDL134C, strain PPH21, stronger effect = lower value 1.02 | locus YDL185W, strain tfp1, stronger effect = lower value 1 | locus YDL192W, strain arf1, stronger effect = lower value 1 | locus YDR001C, strain nth1, stronger effect = lower value 0.968 | locus YDR069C, strain doa4, stronger effect = lower value 1.02 | locus YDR101C, strain arx1, stronger effect = lower value 1.01 | locus YDR137W, strain rgp1, stronger effect = lower value 0.976 | locus YDR159W, strain sac3, stronger effect = lower value 0.948 | locus YDR162C, strain NBP2, stronger effect = lower value 1.01 | locus YDR195W, strain ref2 1.03 | locus YDR297W, strain sur2, stronger effect = lower value 0.986 | locus YDR318W, strain mcm21, stronger effect = lower value 0.989 | locus YDR334W, strain swr1, stronger effect = lower value 0.983 | locus YDR335W, strain msn5, stronger effect = lower value 0.984 | locus YDR388W, stronger effect = lower value 0.986 | locus YDR392W, strain spt3, stronger effect = lower value 0.931 | locus YDR502C, strain sam2, stronger effect = lower value 0.993 | locus YEL003W, strain gim4, stronger effect = lower value 0.989 | locus YEL037C, strain rad23, stronger effect = lower value 0.976 | locus YEL061C, strain CIN8 (second series), stronger effect = lower value 0.971 | locus YEL061C, strain CIN8, stronger effect = lower value 0.999 | locus YER015W, strain faa2, stronger effect = lower value 0.977 | locus YER016W, strain bim1, stronger effect = lower value 0.98 | locus YER110C, stronger effect = lower value 0.989 | locus YER111C, strain swi4, stronger effect = lower value 0.969 | locus YER155C, strain BEM2 (second series), stronger effect = lower value 1.03 | locus YER155C, strain BEM2, stronger effect = lower value 0.988 | locus YER167W, strain BCK2, stronger effect = lower value 1 | locus YFR010W, strain ubp6, stronger effect = lower value 1 | locus YGL078C, strain dbp3, stronger effect = lower value 0.983 | locus YGL086W, strain mad1, stronger effect = lower value 1.02 | locus YGL167C, strain pmr1, stronger effect = lower value 1 | locus YGL173C, strain kem1, stronger effect = lower value 0.972 | locus YGL227W, strain vid30, stronger effect = lower value 0.989 | locus YGL240W, strain doc1, stronger effect = lower value 1.05 | locus YGL248W, strain PDE1, stronger effect = lower value 0.959 | locus YGR135W, strain pre9, stronger effect = lower value 0.965 | locus YGR252W, strain gcn5, stronger effect = lower value 0.967 | locus YHR013C, strain ard1, stronger effect = lower value 0.984 | locus YHR027C, strain rpn1, stronger effect = lower value 0.996 | locus YHR030C, strain SLT2, stronger effect = lower value 1 and 1.02 | locus YHR079C, strain IRE1 (second series), stronger effect = lower value 0.982 | locus YHR079C, strain IRE1, stronger effect = lower value 1.03 | locus YHR094C, strain hxt1, stronger effect = lower value 0.978 | locus YHR129C, strain ARP1, stronger effect = lower value 1 | locus YHR142W, strain chs7, stronger effect = lower value 0.926 | locus YHR200W, strain rpn10, stronger effect = lower value 0.999 | locus YIL066C, strain RNR3, stronger effect = lower value 0.993 | locus YIL073C, strain SPO22, stronger effect = lower value 0.936 | locus YIL125W, strain kgd1, stronger effect = lower value 0.985 | locus YIR030C, strain dcg1, stronger effect = lower value 0.976 | locus YJL092W, strain hpr5, stronger effect = lower value 0.981 | locus YJL095W, strain BCK1 (second series), stronger effect = lower value 0.991 | locus YJL095W, strain BCK1, stronger effect = lower value 0.953 and 1.05 | locus YJL115W, strain asf1, stronger effect = lower value 0.965 | locus YJL129C, strain trk1, stronger effect = lower value 0.988 | locus YJL134W, strain LCB3, stronger effect = lower value 0.995 | locus YJL154C, strain vps35, stronger effect = lower value 0.979 | locus YJL164C, strain tpk1, stronger effect = lower value 0.962 | locus YJL166W, strain qcr8, stronger effect = lower value 1.03 | locus YJL168C, strain set2, stronger effect = lower value 0.981 | locus YJL187C, strain SWE1 (second series), stronger effect = lower value 0.974 | locus YJR043C, strain POL32, stronger effect = lower value 1.04 | locus YJR066W, strain TOR1, stronger effect = lower value 0.958 | locus YKL009W, strain mrt4, stronger effect = lower value 0.978 | locus YKL068W, stronger effect = lower value 0.989 | locus YKL085W, strain MDH1 (second series), stronger effect = lower value 0.963 | locus YKL085W, strain MDH1, stronger effect = lower value 0.963 | locus YKL160W, strain elf1, stronger effect = lower value 0.985 | locus YKR001C, strain vps1, stronger effect = lower value 0.976 | locus YKR026C, strain gcn3, stronger effect = lower value 0.977 | locus YKR091W, strain srl3, stronger effect = lower value 0.967 | locus YLL001W, strain dnm1, stronger effect = lower value 0.989 | locus YLL026W, stronger effect = lower value 0.977 | locus YLL041C, strain sdh2, stronger effect = lower value 0.981 | locus YLR027C, strain aat2, stronger effect = lower value 0.979 | locus YLR039C, strain RIC1, stronger effect = lower value 0.999 | locus YLR058C, strain SHM2, stronger effect = lower value 0.978 | locus YLR102C, strain apc9, stronger effect = lower value 0.979 | locus YLR113W, strain HOG1, stronger effect = lower value 1.03 | locus YLR221C, strain rsa3, stronger effect = lower value 0.954 | locus YLR258W, strain gsy2, stronger effect = lower value 0.96 | locus YLR262C, strain YPT6 (second series), stronger effect = lower value 0.997 | locus YLR262C, strain YPT6, stronger effect = lower value 0.992 | locus YLR268W, strain sec22, stronger effect = lower value 0.988 | locus YLR320W, strain mms22, stronger effect = lower value 0.928 | locus YLR330W, strain CHS5, stronger effect = lower value 1 | locus YLR342W, strain FKS1 (second series), stronger effect = lower value 1.04 | locus YLR342W, strain FKS1, stronger effect = lower value 1 | locus YLR357W, strain rsc2, stronger effect = lower value 1.07 | locus YLR370C, strain arc18, stronger effect = lower value 0.956 | locus YLR371W, strain rom2, stronger effect = lower value 0.98 | locus YLR384C, strain iki3, stronger effect = lower value 0.954 | locus YLR418C, strain cdc73, stronger effect = lower value 0.928 | locus YML016C, strain PPZ1, stronger effect = lower value 1 | locus YML032C, strain rad52, stronger effect = lower value 0.996 | locus YML120C, strain ndi1, stronger effect = lower value 0.992 | locus YML124C, strain tub3, stronger effect = lower value 0.975 | locus YMR058W, strain fet3, stronger effect = lower value 1 | locus YMR078C, strain ctf18, stronger effect = lower value 0.967 | locus YMR125W, strain sto1, stronger effect = lower value 0.997 | locus YMR129W, stronger effect = lower value 0.973 | locus YMR205C, strain PFK2, stronger effect = lower value 0.924 | locus YMR223W, strain ubp8, stronger effect = lower value 0.966 | locus YMR231W, strain pep5, stronger effect = lower value 0.992 | locus YMR307W, strain GAS1, stronger effect = lower value 1.1 | locus YNL067W, strain RPL9B, stronger effect = lower value 0.981 | locus YNL071W, strain lat1, stronger effect = lower value 0.979 | locus YNL153C, strain GIM3, stronger effect = lower value 0.983 | locus YNL183C, strain NPR1, stronger effect = lower value 0.984 | locus YNL209W, strain ssb2, stronger effect = lower value 0.977 | locus YNL233W, strain BNI4, stronger effect = lower value 0.977 | locus YNL248C, strain rpa49, stronger effect = lower value 0.979 | locus YNL250W, strain rad50, stronger effect = lower value 0.997 | locus YNL271C, strain bni1, stronger effect = lower value 0.973 | locus YNL298W, strain CLA4, stronger effect = lower value 0.984 | locus YNL307C, strain MCK1, stronger effect = lower value 0.978 | locus YNL322C, strain KRE1 (second series), stronger effect = lower value 0.972 | locus YNR049C, strain mso1, stronger effect = lower value 0.977 | locus YNR052C, strain pop2, stronger effect = lower value 0.999 | locus YOL006C, strain TOP1, stronger effect = lower value 0.896 | locus YOL012C, strain htz1 0.968 | locus YOL147C, strain pex11, stronger effect = lower value 0.984 | locus YOR001W, strain rrp6, stronger effect = lower value 1.03 | locus YOR061W, strain CKA2, stronger effect = lower value 0.994 | locus YOR069W, strain VPS5, stronger effect = lower value 0.994 | locus YOR070C, strain gyp1, stronger effect = lower value 0.968 | locus YOR080W, strain dia2, stronger effect = lower value 0.982 | locus YOR083W, strain WHI5, stronger effect = lower value 0.967 | locus YOR106W, strain vam3, stronger effect = lower value 1 | locus YOR136W, strain idh2, stronger effect = lower value 0.985 | locus YOR144C, strain elg1, stronger effect = lower value 0.985 | locus YOR184W, strain ser1, stronger effect = lower value 0.963 | locus YOR231W, strain MKK1, stronger effect = lower value 1.01 | locus YOR265W, strain rbl2, stronger effect = lower value 0.988 | locus YOR270C, strain vph1, stronger effect = lower value 0.89 | locus YOR290C, strain snf2, stronger effect = lower value 0.944 | locus YOR316C, strain cot1, stronger effect = lower value 0.977 | locus YPL051W, strain arl3, stronger effect = lower value 1.01 | locus YPL078C, strain atp4, stronger effect = lower value 1.02 | locus YPL106C, strain sse1, stronger effect = lower value 0.989 | locus YPL240C, strain hsp82, stronger effect = lower value 0.999 | locus YPL241C, strain CIN2, stronger effect = lower value 1 | locus YPL256C, strain CLN2, stronger effect = lower value 1.02 | locus YPR119W, strain clb2, stronger effect = lower value 0.981 | locus YPR141C, strain kar3, stronger effect = lower value 0.953 | locus YPR163C, strain tif3, stronger effect = lower value 0.981 | locus YPR167C, strain met16, stronger effect = lower value 0.989 | strain wtn01, stronger effect = lower value 1
active: locus YGL253W, strain hxk2, stronger effect = lower value 0.761
